# Active and inactive are the calls of the source. Rule for the calls: active = hit-call score of the fitted dose curve at least 0.9, where 1 is the maximum; inactive = score below 0.9.
# Experiments:
# [1] = BSK_CASM3C_SRB: Viability Assessment in the BioMAP Diversity Plus: CASM3C Assay (AID 2283050); details: primary human coronary artery smooth muscle cells;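 note: cells exposed to compound for 24 h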
# [2] = read-out: Thrombomodulin, THBD (gene 7056); assay: BSK_CASM3C_Thrombomodulin: BioMAP Diversity Plus: CASM3C Assay for Thrombomodulin Biomarker Activity (AID 2283051); details: primary human coronary artery smooth muscle cells; actives raise or lower the signal;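 note: thrombomodulin protein level measured by ELISA 24 h after dosing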
# [3] = read-out: Tissue Factor, F3 (gene 2152); assay: BSK_CASM3C_TissueFactor: BioMAP Diversity Plus: CASM3C Assay for Tissue Factor Biomarker Activity (AID 2283052); details: primary human coronary artery smooth muscle cells; actives raise or lower the signal;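 note: cell surface tissue factor protein level read by ELISA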
# [4] = read-out: Interferon-gamma inducible Protein 10 (IP10), CXCL10 (gene 3627); assay: BSK_hDFCGF_IP10: BioMAP Diversity Plus: hDFCGF Assay for Interferon-gamma inducible Protein 10 (IP10) Biomarker Activity (AID 2283053); details: primary human foreskin fibroblasts; actives raise or lower the signal
# Summary of the method: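 ELISA quantification of IP-10 after a 24 h chemical exposure of human dermal foreskin fibroblast primary cultures. Both increases and decreases versus DMSO fitted.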
# [5] = read-out: Urokinase-type plasminogen activator receptor (uPAR), PLAUR (gene 5329); assay: BSK_CASM3C_uPAR: BioMAP Diversity Plus: CASM3C Assay for Urokinase-type plasminogen activator receptor (uPAR) Biomarker Activity (AID 2283054); details: primary human coronary artery smooth muscle cells; actives raise or lower the signal;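 note: cell-surface uPAR protein level quantified by ELISA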
# [6] = read-out: Vascular cell adhesion molecule 1 (VCAM1), VCAM1 (gene 7412); assay: BSK_CASM3C_VCAM1: BioMAP Diversity Plus: CASM3C Assay for Vascular cell adhesion molecule 1 (VCAM1) Biomarker Activity (AID 2283055); details: primary human coronary artery smooth muscle cells; actives raise or lower the signal;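 note: VCAM-1 protein level quantified by ELISA on the cells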
# [7] = read-out: Collagen III, COL3A1 (gene 1281); assay: BSK_hDFCGF_CollagenIII: BioMAP Diversity Plus: hDFCGF Assay for Collagen III Biomarker Activity (AID 2283056); details: primary human foreskin fibroblasts; actives raise or lower the signal
# Summary of the method: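 Cells: human foreskin fibroblasts, primary. Dosing followed by 24 h incubation, then ELISA for collagen III. Both increases and decreases scored relative to DMSO.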
# [8] = read-out: Epidermal growth factor receptor (EGFR), EGFR (gene 1956); assay: BSK_hDFCGF_EGFR: BioMAP Diversity Plus: hDFCGF Assay for Epidermal growth factor receptor (EGFR) Biomarker Activity (AID 2283057); details: primary human foreskin fibroblasts; actives raise or lower the signal
# Summary of the method: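 EGFR levels by ELISA in human dermal fibroblast cultures, 24 h post-treatment, fitted bidirectionally versus DMSO. Parallel wells stained with sulforhodamine B to detect overt cytotoxicity.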
# [9] = read-out: Interleukin-8 (IL8), CXCL8 (gene 3576); assay: BSK_hDFCGF_IL8: BioMAP Diversity Plus: hDFCGF Assay for Interleukin-8 (IL8) Biomarker Activity (AID 2283058); details: primary human foreskin fibroblasts; actives raise or lower the signal
# Summary of the method: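 IL-8 levels from compound-treated primary human fibroblasts were read by ELISA at 24 h, with DMSO serving as baseline for bidirectional fitting.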
# [10] = BSK_hDFCGF_Proliferation: Cell Proliferation Assessment in the BioMAP Diversity Plus: hDFCGF Assay (AID 2283059); details: primary human foreskin fibroblasts;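 note: curves fitted for both rise and fall of signal versus DMSO baseline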
# Summary of the method: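 This proliferation readout used SRB total-protein staining of human foreskin fibroblasts […], normalized to DMSO with bidirectional curve fitting.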
# [11] = read-out: Macrophage colony-stimulating factor (MCSF), CSF1 (gene 1435); assay: BSK_hDFCGF_MCSF: BioMAP Diversity Plus: hDFCGF Assay for Macrophage colony-stimulating factor (MCSF) Biomarker Activity (AID 2283060); details: primary human foreskin fibroblasts; actives raise or lower the signal
# Summary of the method: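 M-CSF levels, determined by ELISA, are taken at 24 h after dosing human skin fibroblasts. Responses in either direction are fitted with DMSO serving as the baseline.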
# [12] = BSK_hDFCGF_SRB: Viability Assessment in the BioMAP Diversity Plus: hDFCGF Assay (AID 2283061); details: primary human foreskin fibroblasts;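 note: cells exposed to compound for 24 h before the read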
# Summary of the method: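 Cells were dosed with test chemical, cultured 24 h, fixed with 10% TCA, then stained with 0.1% SRB and read at 560 nm. The fibroblasts were human foreskin primary cells, and DMSO served as baseline.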
# [13] = read-out: TIMP metallopeptidase inhibitor 1 (TIMP1), TIMP1 (gene 7076); assay: BSK_hDFCGF_TIMP1: BioMAP Diversity Plus: hDFCGF Assay for TIMP metallopeptidase inhibitor 1 (TIMP1) Biomarker Activity (AID 2283062); details: primary human foreskin fibroblasts; actives raise or lower the signal
# Summary of the method: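 Fibroblasts from human foreskin are treated with test chemical and harvested at 24 h. TIMP-1 is quantified by ELISA, and gain or loss of signal is scored against DMSO.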
# [14] = read-out: Monokine induced gamma interferon (MIG), CXCL9 (gene 4283); assay: BSK_hDFCGF_MIG: BioMAP Diversity Plus: hDFCGF Assay for Monokine induced gamma interferon (MIG) Biomarker Activity (AID 2283063); details: primary human foreskin fibroblasts; actives raise or lower the signal
# Summary of the method: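 MIG signal, determined by ELISA, reflects 24 h chemical exposure of human skin primary fibroblasts. DMSO serves as negative control and baseline.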
# [15] = read-out: Matrix Metallopeptidase 1 (MMP1), MMP1 (gene 4312); assay: BSK_hDFCGF_MMP1: BioMAP Diversity Plus: hDFCGF Assay for Matrix Metallopeptidase 1 (MMP1) Biomarker Activity (AID 2283064); details: primary human foreskin fibroblasts; actives raise or lower the signal
# Summary of the method: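 Human foreskin fibroblasts exposed to chemical for 24 h; MMP1 detected by ELISA, with DMSO as baseline for bidirectional fitting.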
# [16] = read-out: Vascular cell adhesion molecule 1 (VCAM1), VCAM1 (gene 7412); assay: BSK_hDFCGF_VCAM1: BioMAP Diversity Plus: hDFCGF Assay for Vascular cell adhesion molecule 1 (VCAM1) Biomarker Activity (AID 2283065); details: primary human foreskin fibroblasts; actives raise or lower the signal;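 for AC50: VCAM-1 protein level quantified by ELISA after 24 h chemical exposure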
# Summary of the method: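 Cells are dosed, cultured for 24 h, then VCAM-1 is quantified by ELISA; signal increases and decreases are both fitted relative to DMSO.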
# [17] = read-out: Plasminogen activator inhibitor-1 (PAI1), SERPINE1 (gene 5054); assay: BSK_hDFCGF_PAI1: BioMAP Diversity Plus: hDFCGF Assay for Plasminogen activator inhibitor-1 (PAI1) Biomarker Activity (AID 2283066); details: primary human foreskin fibroblasts; actives raise or lower the signal
# Summary of the method: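 PAI-1 levels in human dermal foreskin fibroblasts were quantified by ELISA 24 h after dosing, with gain or loss analysed against DMSO. Overt cytotoxicity was checked by sulforhodamine B total-protein staining in parallel cultures.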
# [18] = read-out: Intercellular Adhesion Molecule 1 (ICAM1), ICAM1 (gene 3383); assay: BSK_KF3CT_ICAM1: BioMAP Diversity Plus: KF3CT Assay for Intercellular Adhesion Molecule 1 (ICAM1) Biomarker Activity (AID 2283067); details: primary human keratinocytes with fibroblasts; actives raise or lower the signal
# Summary of the method: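 Dose the keratinocyte/fibroblast co-culture, wait 24 h, measure ICAM-1 by ELISA, then fit increases or decreases against DMSO. Cytotoxicity is checked in parallel cultures by SRB total-protein staining.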
# [19] = read-out: Interferon-gamma inducible Protein 10 (IP10), CXCL10 (gene 3627); assay: BSK_KF3CT_IP10: BioMAP Diversity Plus: KF3CT Assay for Interferon-gamma inducible Protein 10 (IP10) Biomarker Activity (AID 2283068); details: primary human keratinocytes with fibroblasts; actives raise or lower the signal
# Summary of the method: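 Signal is secreted/surface IP-10 by ELISA in a human primary skin co-culture of keratinocytes and foreskin fibroblasts, taken 24 h post-dosing; DMSO served as negative control.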
compound,measurement,setting,value
COP(=O)(CCC(=O)NCO)OC,outcome,[1],inactive
same,outcome,[2],inactive
same,outcome,[3],inactive
same,outcome,[4],inactive
same,outcome,[5],inactive
same,outcome,[6],inactive
same,outcome,[7],inactive
same,outcome,[8],inactive
same,outcome,[9],inactive
same,outcome,[10],inactive
same,outcome,[11],inactive
same,outcome,[12],inactive
same,outcome,[13],inactive
same,outcome,[14],inactive
same,outcome,[15],inactive
same,outcome,[16],inactive
same,outcome,[17],inactive
same,outcome,[18],inactive
same,outcome,[19],inactive
O=P(Oc1ccccc1)(Oc1ccccc1)Oc1ccccc1,outcome,[1],inactive
same,AC50,[2],29.6 µM (active)
same,outcome,[3],inactive
same,outcome,[4],inactive
same,outcome,[5],inactive
same,outcome,[6],inactive
same,AC50,[7],8.45 µM (active)
same,outcome,[8],inactive
same,outcome,[9],inactive
same,AC50,[10],14.2 µM (active)
same,AC50,[11],10.9 µM (active)
same,outcome,[12],inactive
same,outcome,[13],inactive
same,outcome,[14],inactive
same,outcome,[15],inactive
same,outcome,[16],inactive
same,AC50,[17],20 µM (active)
same,outcome,[18],inactive
same,outcome,[19],inactive
CCCCN(CCCC)N=O,outcome,[1],inactive
same,outcome,[2],inactive
same,outcome,[3],inactive
same,outcome,[4],inactive
same,outcome,[5],inactive
same,outcome,[6],inactive
same,outcome,[7],inactive
same,outcome,[8],inactive
same,outcome,[9],inactive
same,outcome,[10],inactive
same,outcome,[11],inactive
same,outcome,[12],inactive
same,outcome,[13],inactive
same,outcome,[14],inactive
same,outcome,[15],inactive
same,outcome,[16],inactive
same,outcome,[17],inactive
same,outcome,[18],inactive
same,outcome,[19],inactive
CSC(C)(C)C=NO,outcome,[1],inactive
same,outcome,[2],inactive
same,outcome,[3],inactive
same,outcome,[4],inactive
same,outcome,[5],inactive
same,outcome,[6],inactive
same,outcome,[7],inactive
same,outcome,[8],inactive
same,outcome,[9],inactive
same,outcome,[10],inactive
same,outcome,[11],inactive
same,outcome,[12],inactive
same,outcome,[13],inactive
same,outcome,[14],inactive
same,outcome,[15],inactive
same,outcome,[16],inactive
same,outcome,[17],inactive
same,outcome,[18],inactive
same,outcome,[19],inactive
CC(Cl)(Cl)C(=O)O,outcome,[1],inactive
same,outcome,[2],inactive
same,outcome,[3],inactive
same,outcome,[4],inactive
same,outcome,[5],inactive
same,outcome,[6],inactive
same,outcome,[7],inactive
same,outcome,[8],inactive
same,outcome,[9],inactive
same,AC50,[10],0.148 µM (active)
same,outcome,[11],inactive
same,outcome,[12],inactive
same,outcome,[13],inactive
same,outcome,[14],inactive
same,outcome,[15],inactive
same,outcome,[16],inactive
same,outcome,[17],inactive
same,outcome,[18],inactive
same,outcome,[19],inactive
O=S1(=O)OCC2C(CO1)C1(Cl)C(Cl)=C(Cl)C2(Cl)C1(Cl)Cl (stereo not drawn),outcome,[1],inactive
same,AC50,[2],20 µM (active)
same,AC50,[3],20.9 µM (active)
same,outcome,[4],inactive
same,AC50,[5],30.1 µM (active)
same,outcome,[6],inactive
same,outcome,[7],inactive
same,outcome,[8],inactive
same,outcome,[9],inactive
same,outcome,[10],inactive
same,outcome,[11],inactive
same,outcome,[12],inactive
same,outcome,[13],inactive
same,outcome,[14],inactive
same,outcome,[15],inactive
same,outcome,[16],inactive
same,outcome,[17],inactive
same,outcome,[18],inactive
same,outcome,[19],inactive
CC(C)Nc1ccc(Nc2ccccc2)cc1,AC50,[1],26.3 µM (active)
same,AC50,[2],36.6 µM (active)
same,AC50,[3],13.4 µM (active)
same,AC50,[4],5.88 µM (active)
same,AC50,[5],32.9 µM (active)
same,AC50,[6],27.5 µM (active)
same,AC50,[7],8.09 µM (active)
same,outcome,[8],inactive
same,AC50,[9],14 µM (active)
same,AC50,[10],0.464 µM (active)
same,AC50,[11],6.38 µM (active)
same,AC50,[12],6.01 µM (active)
same,AC50,[13],6.56 µM (active)
same,AC50,[14],6.46 µM (active)
same,AC50,[15],11.4 µM (active)
same,AC50,[16],2.21 µM (active)
same,AC50,[17],7.9 µM (active)
same,AC50,[18],20 µM (active)
same,AC50,[19],32.7 µM (active)
